According to PubChem BioAssay AID1159580 (chemical genetic matrix, 2015):
Several values for one entry are separate records, joined by “and”; a condition that tells them apart may be missing. Equal entries are not always repeated. Out of some 5,500 compounds screened, about 2,000 (36%) were called active. About 18% were inconclusive and are not listed. No stated cut-off is given here; in the data, active means normalized growth mostly below about 0.91 (no sharp cut-off); inconclusive means no clear call, values can overlap the other calls; inactive means mostly above about 0.92. The list shows a part of the results.

Assay: chemical genetic growth profiling, strain panel (AID 1159580);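 further: tested at 20 µM; growth read once vehicle control cultures reached saturation at 30 °C; 1 = growth at the plate median or of vehicle wells; lower values mean less growth of the strain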
Details: S. cerevisiae deletion strains, growth OD

Measured: normalized growth

CC(=O)N[C@@H](Cc1c[nH]c2ccccc12)C(=O)O
inactive: locus YAL013W, strain DEP1, active compounds read low 1.01 | locus YAL021C, strain ccr4, active compounds read low 0.991 | locus YAL026C, strain drs2, active compounds read low 0.978 | locus YAL030W, strain snc1, active compounds read low 0.999 | locus YBL061C, strain skt5, active compounds read low 0.975 | locus YBR009C, strain hhf1, active compounds read low 1.03 | locus YBR021W, strain FUR4, active compounds read low 0.998 | locus YBR023C, strain chs3, active compounds read low 0.996 | locus YBR171W, strain sec66, active compounds read low 0.977 | locus YBR229C, strain ROT2, active compounds read low 1 | locus YBR231C, strain swc5, active compounds read low 0.981 | locus YBR279W, strain paf1, active compounds read low 0.982 | locus YCL011C, strain gbp2, active compounds read low 0.982 | locus YCL016C, strain dcc1, active compounds read low 0.97 | locus YCL029C, strain bik1, active compounds read low 1.03 | locus YCL061C, strain MRC1, active compounds read low 0.991 | locus YCL069W, strain vba3, active compounds read low 0.979 | locus YCR088W, strain abp1, active compounds read low 0.992 | locus YDL005C, strain med2, active compounds read low 0.971 | locus YDL035C, strain GPR1, active compounds read low 1.01 | locus YDL040C, strain nat1, active compounds read low 0.983 | locus YDL074C, strain BRE1, active compounds read low 1.03 | locus YDL101C, strain DUN1, active compounds read low 1.02 | locus YDL134C, strain PPH21, active compounds read low 0.987 | locus YDL185W, strain tfp1, active compounds read low 1.01 | locus YDL192W, strain arf1, active compounds read low 1.01 | locus YDR001C, strain nth1, active compounds read low 0.992 | locus YDR069C, strain doa4, active compounds read low 0.998 | locus YDR101C, strain arx1, active compounds read low 1.01 | locus YDR137W, strain rgp1, active compounds read low 0.968 | locus YDR150W, strain NUM1, active compounds read low 1 | locus YDR159W, strain sac3, active compounds read low 1.01 | locus YDR162C, strain NBP2, active compounds read low 1.01 | locus YDR195W, strain ref2 0.942 | locus YDR297W, strain sur2, active compounds read low 0.994 | locus YDR318W, strain mcm21, active compounds read low 1.02 | locus YDR334W, strain swr1, active compounds read low 0.981 | locus YDR335W, strain msn5, active compounds read low 0.987 | locus YDR388W, active compounds read low 1.03 | locus YDR392W, strain spt3, active compounds read low 0.988 | locus YDR502C, strain sam2, active compounds read low 1.02 | locus YEL003W, strain gim4, active compounds read low 0.986 | locus YEL037C, strain rad23, active compounds read low 0.986 | locus YEL061C, strain CIN8 (second series), active compounds read low 0.985 | locus YEL061C, strain CIN8, active compounds read low 1 | locus YER015W, strain faa2, active compounds read low 0.991 | locus YER016W, strain bim1, active compounds read low 0.953 | locus YER110C, active compounds read low 1.02 | locus YER111C, strain swi4, active compounds read low 0.971 | locus YER155C, strain BEM2 (second series), active compounds read low 0.982 | locus YER155C, strain BEM2, active compounds read low 0.997 | locus YER167W, strain BCK2, active compounds read low 1.01 | locus YFR010W, strain ubp6, active compounds read low 1 | locus YGL078C, strain dbp3, active compounds read low 1.01 | locus YGL086W, strain mad1, active compounds read low 1.02 | locus YGL167C, strain pmr1, active compounds read low 0.983 | locus YGL173C, strain kem1, active compounds read low 0.985 | locus YGL227W, strain vid30, active compounds read low 0.984 | locus YGL240W, strain doc1, active compounds read low 1.02 | locus YGL248W, strain PDE1, active compounds read low 1.04 | locus YGL253W, strain hxk2, active compounds read low 0.979 | locus YGR078C, strain PAC10, active compounds read low 1.01 | locus YGR135W, strain pre9, active compounds read low 1.03 | locus YGR229C, strain SMI1, active compounds read low 1.01 | locus YGR252W, strain gcn5, active compounds read low 1.02 | locus YHR013C, strain ard1, active compounds read low 0.952 | locus YHR027C, strain rpn1, active compounds read low 0.976 | locus YHR030C, strain SLT2, active compounds read low 1 and 0.996 | locus YHR079C, strain IRE1 (second series), active compounds read low 1.02 | locus YHR079C, strain IRE1, active compounds read low 0.987 | locus YHR094C, strain hxt1, active compounds read low 1.01 | locus YHR129C, strain ARP1, active compounds read low 1 | locus YHR142W, strain chs7, active compounds read low 0.977 | locus YHR200W, strain rpn10, active compounds read low 1.02 | locus YIL066C, strain RNR3, active compounds read low 1 | locus YIL073C, strain SPO22, active compounds read low 1.04 | locus YIL125W, strain kgd1, active compounds read low 1.01 | locus YIR030C, strain dcg1, active compounds read low 1.02 | locus YJL092W, strain hpr5, active compounds read low 0.986 | locus YJL095W, strain BCK1 (second series), active compounds read low 0.996 | locus YJL095W, strain BCK1, active compounds read low 1.05 and 0.998 | locus YJL115W, strain asf1, active compounds read low 0.978 | locus YJL129C, strain trk1, active compounds read low 0.956 | locus YJL134W, strain LCB3, active compounds read low 1.01 | locus YJL154C, strain vps35, active compounds read low 0.968 | locus YJL164C, strain tpk1, active compounds read low 0.988 | locus YJL166W, strain qcr8, active compounds read low 1.01 | locus YJL168C, strain set2, active compounds read low 1.02 | locus YJL187C, strain SWE1 (second series), active compounds read low 1.01 | locus YJL187C, strain SWE1, active compounds read low 0.987 | locus YJR043C, strain POL32, active compounds read low 1.03 | locus YJR066W, strain TOR1, active compounds read low 0.901
